Hit rate of the full screen: of about 96,000 compounds, about 1,400 (1.5%) were called active. For the sample, actives were picked, then their nearest neighbours and some compounds at random. Unmarked numbers belong to inactive results.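 The calls were made as follows: active = activation factor of 2 or more for CYP2C9 at a 5 µM dose; inactive = the rest.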

The target of this test is Cytochrome P450 2C9 (Homo sapiens) (UniProt P11712). As to the kind of experiment: human CYP2C9 activators, primary screen, biochemical, luminescence (AID 1024).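 Also: 0 = sulfaphenazole-blocked wells and 1 = vehicle-only wells.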 Particulars: recombinant CYP2C9, luciferin-H conversion, at 5 µM, active compounds read high, factor 1 = untreated enzyme, 0 = blocked.
Chain of Cytochrome P450 2C9 (Homo sapiens) (P11712 whole entry, looked up): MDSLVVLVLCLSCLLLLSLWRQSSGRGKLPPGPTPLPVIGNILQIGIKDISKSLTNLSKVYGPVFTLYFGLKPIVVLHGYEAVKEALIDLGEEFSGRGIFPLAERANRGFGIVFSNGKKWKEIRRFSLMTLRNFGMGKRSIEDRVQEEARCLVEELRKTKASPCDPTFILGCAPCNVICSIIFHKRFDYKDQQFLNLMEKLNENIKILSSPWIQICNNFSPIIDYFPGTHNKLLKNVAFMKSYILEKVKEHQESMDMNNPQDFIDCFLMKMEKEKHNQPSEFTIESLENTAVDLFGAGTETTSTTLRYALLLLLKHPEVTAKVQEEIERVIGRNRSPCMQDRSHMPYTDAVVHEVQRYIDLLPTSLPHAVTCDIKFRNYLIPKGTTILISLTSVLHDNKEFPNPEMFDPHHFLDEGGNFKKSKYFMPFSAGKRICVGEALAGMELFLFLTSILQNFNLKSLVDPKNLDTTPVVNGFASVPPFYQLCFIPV
As to `COc1cccc(C(=O)Nc2ccc(N3CCCC3)cc2)c1`, the activation factor was 0.9.

Consider `CCCC(=O)Nc1nc2ccc(NC(=O)c3cccnc3)cc2s1`, for which the activation factor was 0.7.

Consider `O=C(Nc1ccc(S(=O)(=O)N2CCc3ccccc3C2)cc1)c1ccccc1`, for which the activation factor is 1.

In the case of `Cc1ccc(OC(=O)c2ccccc2C(=O)OCC(F)(F)C(F)F)cc1`, the activation factor was 0.2.

Take `O=S(=O)(c1cccs1)N1CCN(Cc2ccccc2)CC1`: the activation factor was 0.3.

Regarding `O=C(/C=C\NCC(=O)c1ccccc1)c1ccccc1`, the activation factor is 0.9.

With `O=S(=O)(NCc1ccccn1)c1ccc(F)cc1`, the activation factor was 1.

On to `Cc1ccc(NC(=O)C2CC(c3ccc(F)cc3)=NO2)cc1` (configuration not stated), for which the activation factor was 0.8.

On to `Cc1cc(C)nc(NC(=O)Nc2ccccc2C(F)(F)F)n1`, for which the activation factor is 2.9 (active).

Regarding `Cc1ccc2nc(SCc3nnc(-c4ccccc4[N+](=O)[O-])o3)c(C#N)cc2c1`, the activation factor was 0.8.

On to `COc1cc(-c2nc(-c3ccncc3)no2)cc(OC)c1OC`, for which the activation factor is 0.2.

As to `COc1cc(OC)c(C(=O)Nc2ccc(N(C)C)cc2)cc1OC`, the activation factor is 0.7.

As for `CCOc1ccc(S(=O)(=O)N2CCCCCC2)c2ccccc12`, the activation factor was 1.5.

`COc1ccc(OC)c(NC(=O)c2cnn(-c3ccccc3Cl)c2NC(=O)c2ccco2)c1`: the activation factor is 0.8.

For the molecule `CCCn1c(C(Cc2ccccc2)NC(=O)COC)nc2ccccc21` (configuration not stated), the activation factor was 0.3.

As to `O=C(NCc1ccccn1)c1cc(-c2ccccc2Cl)on1`, the activation factor was 2.6 (active).

Consider `COc1ccc(CCNC(=O)COC(=O)c2ccc[nH]c2=O)cc1`, for which the activation factor was 0.8.

In the case of `Cc1cccc(-n2cnc(C(=O)Nc3cccnc3)c2)n1`, the activation factor is 0.1.

As to `O=S(=O)(NCC1CCCO1)c1ccc2ccccc2c1` (configuration not stated), the activation factor was 3 (active).

Consider `Cc1nn(-c2ccccn2)c2c1C(c1ccncc1)C1=C(CC(C)(C)CC1=O)N2` (configuration not stated), for which the activation factor was 0.2.

Regarding `Cc1csc(=NC(=O)c2ccccc2)n1CCO`, the activation factor was 0.7.

For `COc1cccc2cc(C(=O)N(C)C)c(=O)oc12`, the activation factor was 2 (active).

Regarding `O=C(CCc1ccc(S(=O)(=O)N2CCOCC2)cc1)Nc1ccc2ccccc2c1`, the activation factor is 0.4.

For `CCC(C)NC(=O)c1c(N)n(/N=C/c2cccs2)c2nc3ccccc3nc12` (configuration not stated), the activation factor is 0.8.

Turning to `O=C(NCCc1ccccn1)c1cc(C(=O)C2CCCCC2)c[nH]1`, the activation factor was 0.9.

With `CC(=O)N/C(=C/c1ccc(Cl)cc1)C(=O)NCCc1c[nH]c2ccccc12`, the activation factor was 2.7 (active).

With `Cc1ccc(S(=O)(=O)NCC(=O)OCC(=O)N2CCc3ccccc32)cc1`, the activation factor was 1.3.

(Values after PubChem BioAssay AID1024 (Sanford-Burnham Center for Chemical Genomics, 2008).)
